An excerpt weighted towards active compounds, which were near 3.5% of everything screened.
FBW7 act – FBW7 E3 ligase activators, primary screen, biochemical, AlphaScreen, human; F-box/WD repeat-containing protein 7 (Homo sapiens), Q969H0; AlphaScreen FBW7–phospho-cyclin E peptide binding, activator screen; normalized activity (activation), % at 26.1 µM; 650,000 compounds, 0.13% hits; in the data active = normalized activity above about 1.9%;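 also: purified mutant Fbw7 with reduced substrate affinity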
GPR151 ag – activators of human GPR151, primary screen, cell-based, PathHunter beta-arrestin, luminescence. PathHunter beta-arrestin GPR151 cells. 650,000 compounds, 1% hits. G-protein coupled receptor 151 (Homo sapiens), Q8TDV0. activation, % at 11.2 µM; in the data active = activation above about 4.9%;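 also: 0% = median of compound wells and 100% = cells with positive control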
TEAD-YAP inh – TEAD-YAP interaction inhibition, primary screen, TEAD-YAP interaction inhibitor project, luminescence, HEK-TIYL cells. TEAD-Gal4/YAP UAS-luciferase luminescence. inhibition, % at 9.12 µM. 640,000 compounds, 1.4% hits. AID 1259422, 2018; in the data active = inhibition above about 32%;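 also: 0% = median of test compound wells and 100% = reference inhibitor wells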
MITF inh – MITF inhibitors, primary screen, biochemical, AlphaScreen, human | AID 1259374, 2018 | 650,000 compounds, 0.91% hits | inhibition, % at 2.6 µM | AlphaScreen MITF homodimerization, bead proximity signal; in the data active = inhibition above about 50%;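 also: 0% = vehicle wells with protein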
Target sequence (O75030 whole entry, looked up): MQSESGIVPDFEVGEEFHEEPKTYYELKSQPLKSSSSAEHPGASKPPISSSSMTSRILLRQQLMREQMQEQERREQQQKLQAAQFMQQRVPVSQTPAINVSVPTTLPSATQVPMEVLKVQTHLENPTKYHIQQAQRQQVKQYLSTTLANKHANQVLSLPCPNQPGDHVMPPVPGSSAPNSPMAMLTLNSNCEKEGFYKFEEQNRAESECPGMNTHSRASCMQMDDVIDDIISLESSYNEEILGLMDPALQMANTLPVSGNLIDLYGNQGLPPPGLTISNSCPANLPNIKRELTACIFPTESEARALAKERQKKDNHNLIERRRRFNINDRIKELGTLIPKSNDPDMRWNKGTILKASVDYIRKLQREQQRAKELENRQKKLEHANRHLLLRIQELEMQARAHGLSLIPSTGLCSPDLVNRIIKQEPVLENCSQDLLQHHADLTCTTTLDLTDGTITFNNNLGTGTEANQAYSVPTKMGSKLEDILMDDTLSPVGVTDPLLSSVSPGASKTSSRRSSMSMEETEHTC
GPR151 confirm – GPR151 activators, triplicate retest, confirmation, cell-based, PathHunter beta-arrestin, luminescence; shares compounds with GPR151 ag; GPR151 PathHunter beta-arrestin cells, 90 min; % of EA-reagent control over plate median; activation, % at 11.2 µM; 6,700 tested, under 10 active; AID 1508609, 2020;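 active = mean percent activation across replicates above the confirmation screen cutoff of 4.91%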
GPR119 counter – GPR119 activators in beta-arrestin cells, counter-screen for GPR151 activator project, cell-based, PathHunter beta-arrestin, luminescence, triplicate; shares compounds with GPR151 ag; 90 min; 0 = compound-well median, 100 = enzyme-acceptor control; activation, % at 11.2 µM; 6,700 compounds, 0.3% hits;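 active = mean percent activation in the counterscreen above 29.09%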;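 also: counterscreen on off-target GPR119 to flag nonselective hits from the GPR151 activator screen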
Active calls of the source: *; / = no result given.

SMILES | FBW7 act | GPR151 ag | TEAD-YAP inh | MITF inh | GPR151 confirm | GPR119 counter
CCCCCNC(=O)c1c(O)c2c([nH]c1=O)CCCC2 | 1 | 18* | -14 | 9 | 1 | 3
Cc1cc(NCc2ccccc2)nc(-c2ccccc2)n1 | 0 | 5.2* | -19 | 0 | 0 | -10
Cn1c(=O)c2c(nc3n2CC(=O)N3c2ccc(F)cc2)n(C)c1=O | 0 | -1 | 5 | 0 | / | /
Cc1ccc(C(=O)Nc2nnc(S(=O)(=O)N3c4ccccc4CC3C)s2)cc1 (centres undefined) | 0 | 5.6* | -3 | -4 | 0 | -2
NC(=O)C1CCCN(Cc2ccc3c(c2)CN(Cc2cccc4cccnc24)CCO3)C1 (centres undefined) | 0 | 1 | -1 | 4 | / | /
O=S(=O)(NCC1CCCO1)c1ccc(NS(=O)(=O)c2ccc(F)cc2)cc1 (centres undefined) | 0 | 1 | -3 | 4 | / | /
O=C1OC2(CCCC2)OC(=O)C1=Cc1ccco1 | -2 | 0 | 2 | 24 | / | /
CCNC(=S)Nc1ccc(Cl)c(S(=O)(=O)N2CCOCC2)c1 | 0 | 6.6* | -2 | 12 | -1 | -7
COc1ccc(-c2noc(CCC(=O)Nc3cccc(Cl)c3)n2)cc1 | 0 | 9.5* | 0 | -5 | 0 | 5
CC(Cc1ccccc1)N=C1SCC(=O)N1Cc1ccccc1 (centres undefined) | 0 | 7.6* | -1 | -19 | 0 | 1
CCOC(=O)c1ccc(NC(=O)Cn2c(C)cc(=O)c3cc(Br)ccc32)cc1 | 1 | 0 | 9 | 6 | / | /
CCN(CC)c1nc(NCCCN2CCCC2=O)nc(Nc2ccc(-n3ccnc3)cc2)n1 | 1 | -1 | -5 | 21 | / | /
COc1ccccc1OCC(=O)NNC(C)=O | 0 | 0 | -26 | 6 | / | /
Cc1nc2sc3c(c2c(=O)n1-n1cccc1)CCCC3 | 0 | 5.9* | -3 | 7 | 0 | 8
Cc1ccc([N+](=O)[O-])cc1NC(=O)Cc1ccc(F)cc1 | 0 | 5.4* | 0 | 7 | -1 | -11
O=C(CN1CCCCC1)Nc1cc(C(F)(F)F)ccc1Cl | 0 | 7.0* | 4 | 1 | 0 | 2
COc1cc(C(OC(C)=O)OC(C)=O)c(Br)cc1OC(C)=O | 0 | 0 | 7 | 7 | / | /
Cc1cc(C)nc(N2CCC(C(=O)Nc3ccc(Cl)cc3Cl)CC2)n1 | 0 | 9.5* | -9 | 6 | 0 | 7
O=C(N/N=C/c1cccc2ccccc12)c1ccccc1[N+](=O)[O-] | 0 | 11* | 3 | 10 | 0 | -5
Cc1ccc(SCC(=O)Nc2nnc(-c3ccc(Cl)cc3)o2)cc1 | 0 | 0 | 9 | -10 | / | /
COc1ccc(CNS(=O)(=O)c2ccc3[nH]cc(C(=O)O)c(=O)c3c2)cc1 | 0 | -1 | 8 | 24 | / | /
COc1cc(OC)cc(C(=O)N2CCN(C3CCCCC3)CC2)c1 | 0 | 5.0* | 0 | 27 | 0 | 16
Nc1c(Cl)cc(-n2c(-c3ccccc3)n[nH]c2=S)cc1Cl | 0 | 5.5* | 5 | -1 | 0 | -3
CC(=O)Nc1ccc(Nc2ncnc3nc(-c4ccc(N5CCOCC5)nc4)[nH]c23)cc1 | 0 | -1 | 28 | 0 | / | /
O=C(Nc1ccc(N2CCCCC2)cc1)c1cc([N+](=O)[O-])ccc1N1CCOCC1 | 0 | 0 | 7 | 11 | / | /
SMILES | FBW7 act | GPR151 ag | TEAD-YAP inh | MITF inh | GPR151 confirm | GPR119 counter
Cc1ccc(NCCNS(=O)(=O)c2cc(C)c(C)cc2C)nn1 | 1 | 8.4* | 2 | 9 | 0 | 3
NS(=O)(=O)c1ccc(CCNC(=O)CN2C(=O)C3C4C=CC(C4)C3C2=O)cc1 (centres undefined) | 0 | 8.1* | 6 | 14 | 0 | -11
CCOC(=O)c1nnn(-c2nonc2N)c1CSc1nc2ccccc2o1 | 0 | 1 | -7 | 0 | / | /
C[n+]1ccccc1/C=C/c1ccc([N+](=O)[O-])cc1 | 0 | 6.6* | -11 | 2 | 0 | 1
COc1ccc(-n2c(C)cc(/C=c3\sc4nc5ccccc5n4c3=O)c2C)cc1 | 0 | -1 | 12 | 2 | / | /
CCN(CC)c1nc(Nc2cc(OC)c(OC)c(OC)c2)nc(Nc2cc(OC)c(OC)c(OC)c2)n1 | 0 | 2 | 11 | 5 | / | /
Cc1ccc(-c2cnn3c(N4CCC(O)CC4)ccnc23)cc1C | 0 | 0 | -83 | 2 | / | /
COc1ccc(C2C(C(=O)Nc3ccc(F)cc3F)c3cc(OC)c(OC)cc3C(=O)N2C)cc1OC (centres undefined) | 0 | -1 | 10 | 10 | / | /
C[C@@H](NC(=O)N[C@H]1C[C@H]2C(=O)N[C@H](CO)C(=O)N2C1)c1ccccc1 | 0 | 7.6* | 16 | 12 | 1 | 6
CC(=O)c1ccc(N2CCN(C(=S)Nc3cccc([N+](=O)[O-])c3)CC2)cc1 | 0 | 5.2* | -12 | 1 | 0 | 0
O=C(NNC(=O)c1ccc(Br)s1)Nc1cccc([N+](=O)[O-])c1 | 0 | -1 | -2 | 2 | / | /
O=C(C[n+]1cccc2ccccc21)c1ccc(-c2ccccc2)cc1 | 0 | -1 | 6 | 23 | / | /
O=C(N/N=C/c1cccc(Cl)c1)c1cccs1 | 0 | -2 | -53 | 12 | / | /
O=C(NCCC1=CCCCC1)c1cc(S(=O)(=O)N2CCc3ccccc32)ccc1Sc1cccc(Cl)c1 | 0 | 1 | -17 | -3 | / | /
CCCOc1ccc(N2C(=O)CC(NCC34CC5CC(CC(C5)C3)C4)C2=O)cc1 (centres undefined) | 0 | 5.2* | 5 | 1 | -1 | -11
CC[C@@H]1NC(=O)[C@@H]2C[C@H](NC(=O)OCc3ccccc3)CN2C1=O | 0 | 5.8* | 0 | 7 | 1 | 7
COC(=O)c1ccc(OCCOCCOc2cccc3ccc(C)nc23)cc1 | 0 | -1 | 2 | 7 | / | /
CCN=c1scc(-c2ccc(F)cc2)n1/N=C/c1ccccn1 | 0 | -1 | -86 | 12 | / | /

Screening data as filed in PubChem.
